We go through nine compounds from PubChem BioAssay (Tox21).

“And” between values parts separate entries of the source, which are not always exact repeats. Equal values may be shown once. More than one record can exist for a structure, and the calls need not agree. The source made the active and inactive calls. Unless noted, calls follow the shape of the dose curve; as a rule, active = well fitted curve in the direction sought with a large enough effect in the repeat runs; inconclusive = weak or mixed curves; inactive = no such curve, though single readings can be large; an effect the other way counts as inactive or inconclusive.

The nature of assay [1]: qHTS assay for identifying genotoxic compounds that show differential cytotoxicity against isogenic chicken DT40 cell lines with known DNA damage response pathways - wild type cell line (AID 743012). Also: nearly all actives have a fitted effect of over 60% in size. Also: potency is read from the fitted curve at half-maximal effect. In a few lines:
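Cytotoxicity in repair-proficient parental chicken DT40 cells serves as the comparator for Rad54/Ku70- and Rev3-deficient lines. Cells were exposed to compounds for 40 h at 37 C/5% CO2, and ATP-based luminescence (CellTiter-Glo) measured viability.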
(qHTS replaces the single test concentration by a dilution series.)

Assay [2] in a line: qHTS assay for identifying genotoxic compounds that show differential cytotoxicity against isogenic chicken DT40 cell lines with known DNA damage response pathways - Rev3 mutant cell line (AID 743014). Also: nearly all actives have a fitted effect of over 55% in size. Also: potency is read from the fitted curve at half-maximal effect.
Assay [3] can be described thus: qHTS assay for identifying genotoxic compounds that show differential cytotoxicity against isogenic chicken DT40 cell lines with known DNA damage response pathways - Rad54/Ku70 mutant cell line (AID 743015). Also: nearly all actives have a fitted effect of over 60% in size. Also: potency is read from the fitted curve at half-maximal effect.
A short description of assay [4]: qHTS assay to identify small molecule antagonists of the androgen receptor (AR) signaling pathway - cell viability counter screen (AID 743033; also: nearly all actives have a fitted effect of over 45% in size; also: potency is read from the fitted curve at half-maximal effect).
Assay [5] is described as follows: qHTS assay to identify small molecule antagonists of the thyroid receptor (TR) signaling pathway - cell viability counter screen (AID 743064). Also: nearly all actives have a fitted effect of over 50% in size. Also: potency is read from the fitted curve at half-maximal effect. The essentials: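 Same-well viability check: GH3.TRE-Luc cells stimulated with 1 nM T3 alongside test compound for 23.5 h, followed by CellTiter-Fluor fluorescence.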
The nature of assay [6]: qHTS assay to identify small molecule antagonists of the thyroid receptor (TR) signaling pathway (AID 743065). Also: nearly all actives have a fitted effect of over 55% in size. Also: potency is read from the fitted curve at half-maximal effect. The essentials: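 Antagonism measured as loss of luciferase signal in GH3 cells stably carrying a TRE-luciferase reporter, co-treated with compound and T3 (1 nM final) for 23.5 h at 37 C. Viability was read in the same well by CellTiter-Fluor.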
Assay [7] has as its system thyroid hormone receptor (rat, GH3 cells). The experiment in a line: qHTS assay to identify small molecule agonists of the thyroid receptor (TR) signaling pathway (AID 743066; calls by dose curve).
Assay [8] has as its target Estrogen receptor (Homo sapiens) (UniProt P03372). As to the kind of experiment: qHTS assay to identify small molecule antagonists of the estrogen receptor alpha (ER-alpha) signaling pathway (AID 743069; active = well fitted curve in the direction sought with a large enough effect in the signal ratio in the repeat runs, not every such curve was filed as active; inconclusive = weak or mixed curves, or effect the other way; inactive = no such curve, though single readings can be large or run the other way; the % refers to the signal ratio; also: potency is read from the fitted curve at half-maximal effect). The essentials:
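Fluorescence intensity from a beta-lactamase FRET substrate served as the read-out. Cells: HEK293 with stably integrated ER-alpha-UAS-bla reporter. Agonist 17beta-estradiol was co-added with compounds; incubation 18 hr at 37C, substrate 2 hr at room temperature.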

A short description of assay [9]: qHTS assay to identify small molecule antagonists of the estrogen receptor alpha (ER-alpha) signaling pathway - cell viability counter screen (AID 743074; calls by dose curve; also: nearly all actives have a fitted effect of over 45% in size; also: potency is read from the fitted curve at half-maximal effect).
The target in assay [10] is Estrogen receptor (Homo sapiens) (UniProt P03372). As to the kind of experiment: qHTS assay to identify small molecule agonists of the estrogen receptor alpha (ER-alpha) signaling pathway (AID 743075; calls by dose curve; also: potency is read from the fitted curve at half-maximal effect).
Sequence of Estrogen receptor (Homo sapiens) (P03372 whole entry, looked up): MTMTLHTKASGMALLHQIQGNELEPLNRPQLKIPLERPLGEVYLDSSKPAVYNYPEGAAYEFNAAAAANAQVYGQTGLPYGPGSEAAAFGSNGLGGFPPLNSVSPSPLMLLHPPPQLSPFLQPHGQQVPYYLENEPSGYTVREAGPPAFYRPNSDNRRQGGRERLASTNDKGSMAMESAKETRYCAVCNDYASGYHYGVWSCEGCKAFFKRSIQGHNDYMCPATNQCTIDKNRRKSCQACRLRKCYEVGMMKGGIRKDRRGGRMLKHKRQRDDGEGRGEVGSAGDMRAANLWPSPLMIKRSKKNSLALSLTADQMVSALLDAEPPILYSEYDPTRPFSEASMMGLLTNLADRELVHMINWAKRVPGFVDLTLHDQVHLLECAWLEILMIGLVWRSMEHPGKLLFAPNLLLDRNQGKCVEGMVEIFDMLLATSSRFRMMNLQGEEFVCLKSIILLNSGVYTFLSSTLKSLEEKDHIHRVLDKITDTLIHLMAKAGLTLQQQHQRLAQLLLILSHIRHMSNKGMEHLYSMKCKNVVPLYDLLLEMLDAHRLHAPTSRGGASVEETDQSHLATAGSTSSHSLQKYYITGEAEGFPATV
The target is the same in assay [11]. As to the kind of experiment: qHTS assay to identify small molecule agonists of the estrogen receptor alpha (ER-alpha) signaling pathway using the BG1 cell line (AID 743079). Also: nearly all actives have a fitted effect of over 20% in size. Also: potency is read from the fitted curve at half-maximal effect. The note with it: BG1Luc4E2 cells, ERE-luciferase agonist, 22 h; activation: at 70.3 µM (top of the series).
The nature of assay [12]: qHTS assay to identify small molecule antagonists of the estrogen receptor alpha (ER-alpha) signaling pathway using the BG1 cell line - cell viability counter screen (AID 743081).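 Also: compound given together with 17beta-estradiol as the ER stimulus; nearly all actives have a fitted effect of over 45% in size.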 Also: potency is read from the fitted curve at half-maximal effect.
The next assay deals with Aromatase (Homo sapiens) (UniProt P11511). The experiment in a line: qHTS assay to identify aromatase inhibitors (AID 743083). Also: nearly all actives have a fitted effect of over 55% in size. Also: potency is read from the fitted curve at half-maximal effect.
Sequence of Aromatase (Homo sapiens) (P11511 whole entry, looked up): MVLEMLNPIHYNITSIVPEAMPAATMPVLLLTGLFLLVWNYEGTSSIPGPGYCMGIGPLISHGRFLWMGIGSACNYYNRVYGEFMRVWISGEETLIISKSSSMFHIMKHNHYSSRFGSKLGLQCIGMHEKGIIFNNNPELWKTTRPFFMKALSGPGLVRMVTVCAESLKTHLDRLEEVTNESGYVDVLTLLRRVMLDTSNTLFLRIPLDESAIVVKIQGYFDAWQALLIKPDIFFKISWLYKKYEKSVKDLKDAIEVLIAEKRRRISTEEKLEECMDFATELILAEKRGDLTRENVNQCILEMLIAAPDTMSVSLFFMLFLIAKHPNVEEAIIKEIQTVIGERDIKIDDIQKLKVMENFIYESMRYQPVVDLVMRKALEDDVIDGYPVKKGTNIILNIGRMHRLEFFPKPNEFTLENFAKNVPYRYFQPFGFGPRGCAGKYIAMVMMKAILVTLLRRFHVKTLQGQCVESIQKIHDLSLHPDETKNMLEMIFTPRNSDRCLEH
Assay [13] is described as follows: qHTS assay to identify small molecule antagonists of the androgen receptor (AR) signaling pathway using the MDA cell line - cell viability counter screen (AID 743041; also: nearly all actives have a fitted effect of over 45% in size; also: potency is read from the fitted curve at half-maximal effect). The essentials: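 Using the breast carcinoma line MDA-kb2 AR-luc, test chemicals were co-incubated with R1881 for 16 h; CellTiter-Fluor reagent, added at 15.5 h, provided a fluorescence measure of live cells.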

Assay [14] can be described thus: qHTS assay to identify small molecule antagonists of the glucocorticoid receptor (GR) signaling pathway - cell viability counter screen (AID 720693). Also: nearly all actives have a fitted effect of over 55% in size. Also: potency is read from the fitted curve at half-maximal effect.
Assay [15] concerns the target Androgen receptor (Homo sapiens) (UniProt P10275). The experiment in a line: qHTS assay to identify small molecule agonists of the androgen receptor (AR) signaling pathway using the MDA cell line (AID 743040; also: nearly all actives have a fitted effect of over 20% in size). In a few lines: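 Stable MMTV-luciferase reporter in MDA-kb2 cells; note the promoter carries GR as well as AR response elements. 16 h compound treatment, 37C, 0% CO2; ONE-Glo luminescence endpoint.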

The target is the same in assay [16]. The experiment in a line: qHTS assay to identify small molecule antagonists of the androgen receptor (AR) signaling pathway using the MDA cell line (AID 743042). In a few lines:
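Antagonist mode: compounds plus R1881 agonist added to MDA-kb2 AR-luc cells, incubated 16 h at 37C. Luciferase reporter luminescence quantified, with multiplexed CellTiter-Fluor readout for cell viability.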

Assay [17] in a line: qHTS assay to identify small molecule antagonists of the estrogen receptor alpha (ER-alpha) signaling pathway using the BG1 cell line (AID 743080; calls by dose curve;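 also: BG1 cells stimulated with 17beta-estradiol alongside compound; nearly all actives have a fitted effect of over 25% in size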; also: potency is read from the fitted curve at half-maximal effect). The essentials:
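Quantitative HTS on the Tox21 10K library: BG1 cells with endogenous ER-alpha and ERE-luciferase reporter, 17beta-estradiol stimulation, 21.5 h compound exposure, luminescence endpoint with parallel fluorescence cytotoxicity counter-read.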

Sequence of Androgen receptor (Homo sapiens) (P10275 whole entry, looked up): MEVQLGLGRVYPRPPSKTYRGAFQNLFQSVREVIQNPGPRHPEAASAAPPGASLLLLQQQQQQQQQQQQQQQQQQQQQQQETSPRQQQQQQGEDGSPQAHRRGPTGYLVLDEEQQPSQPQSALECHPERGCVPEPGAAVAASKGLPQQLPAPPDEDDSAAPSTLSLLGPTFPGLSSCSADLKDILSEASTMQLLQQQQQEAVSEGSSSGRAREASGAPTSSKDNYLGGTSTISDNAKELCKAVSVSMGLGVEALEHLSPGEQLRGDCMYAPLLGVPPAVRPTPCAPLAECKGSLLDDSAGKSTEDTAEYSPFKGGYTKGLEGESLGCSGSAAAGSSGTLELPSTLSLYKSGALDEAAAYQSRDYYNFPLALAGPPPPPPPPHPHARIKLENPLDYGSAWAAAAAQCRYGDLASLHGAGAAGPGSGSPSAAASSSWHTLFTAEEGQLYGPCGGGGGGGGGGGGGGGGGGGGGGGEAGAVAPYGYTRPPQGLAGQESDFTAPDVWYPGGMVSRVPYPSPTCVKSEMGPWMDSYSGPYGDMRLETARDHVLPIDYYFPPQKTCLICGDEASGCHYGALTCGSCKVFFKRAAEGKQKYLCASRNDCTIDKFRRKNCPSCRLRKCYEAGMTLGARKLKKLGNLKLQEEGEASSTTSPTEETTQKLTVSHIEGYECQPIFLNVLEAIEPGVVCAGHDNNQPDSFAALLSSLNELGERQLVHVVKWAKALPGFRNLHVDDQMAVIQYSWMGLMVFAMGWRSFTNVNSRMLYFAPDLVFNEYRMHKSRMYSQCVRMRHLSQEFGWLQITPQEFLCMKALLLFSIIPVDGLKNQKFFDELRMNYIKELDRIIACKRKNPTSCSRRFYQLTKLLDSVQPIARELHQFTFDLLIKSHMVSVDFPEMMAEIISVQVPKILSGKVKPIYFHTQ

As to `CCCCCCCCCCCCCCn1cc[n+](C)c1`, the Potency in [1] was 217 nM (active) and 241 nM (active) and inactive; in [2], 109 nM (active) and 152 nM (active) and inactive; in [3], 122 nM (active) and 135 nM (active) and inactive; in [4], 6.93 µM (active) and 24.3 µM (active) and inactive; in assay [5] it was 2.74 µM (active) and 15.2 µM (active); in assay [6], 1.09 µM (active) and 3.81 µM (active). In addition, the Potency in assay [8] is 7.78 µM [inconclusive] (active) and 1.22 µM [inconclusive] (active) and inactive; in [9], 48.5 µM (active) and inactive; in [12], 30.7 µM (active) and 24.1 µM (active); in the assay with Aromatase (Homo sapiens), 2.44 µM (active) and 5.39 µM (active) and inactive. The Potency entry in [7], in assay [10] and in assay [11] was “inactive” in each case.

Turning to `Nc1cc(Cl)ccc1Cl`, the Potency entry in [1], in assay [2], in [3], in [4], in assay [13] and in assay [5] was “inactive” each time. Moreover, the Potency entry in [6], in assay [7], in [9] and in [12] was “inactive” throughout.

Regarding `Oc1cc(Cl)c(Cl)c(Cl)c1Cl`, the Potency in assay [14] was 21.4 µM (active); in assay [4], 53.7 µM (active); in assay [16], 59.7 µM (active); in assay [5], 29.9 µM (active); in [6] it was 15 µM (active). For the same compound, in [15], the result was inactive. The Potency entry in [7], in assay [10] and in assay [12] was “inactive” throughout.

For `COC(=O)N(OC)c1ccccc1COc1ccn(-c2ccc(Cl)cc2)n1`, the Potency in assay [1] is 193 nM (active); in assay [2] it was 243 nM (active); in assay [3], 0.217 µM (active); in assay [4], 0.871 µM (active); in assay [13], 1.72 µM (active); in assay [5], 61.1 µM (active). Moreover, the results for the Potency (in assay [10]; in assay [17]; with Aromatase (Homo sapiens)) were 0.275 µM [inconclusive] (active), 0.77 µM (active) and 61.1 µM (active), respectively.

Consider `CCN(CC)CCN1C(=O)CN=C(c2ccccc2F)c2cc(Cl)ccc21`, for which the Potency in assay [1] is 6680 nM (active); in assay [2], 13300 nM (active); in assay [3] it was 26.6 µM (active); in assay [5] it was 29.8 µM (active). Moreover, the Potency entry in assay [4], in assay [13], in [7], in assay [9], in assay [10] and in assay [11] was “inactive” each time. Moreover, the Potency entry (in assay [17]; in assay [12]; with Aromatase (Homo sapiens)) was “inactive” throughout.

Regarding `CCC(C)c1cccc(C(C)CC)c1O` (configuration not stated), the Potency entry in assay [14], in assay [4], in assay [13], in assay [7], in assay [9] and in [10] was “inactive” throughout. Further, the Potency entry in assay [11] and in assay [12] was “inactive” in each case. Moreover, in [6], the Potency is 61.1 µM (active).

Turning to `C#CC1(O)CCCCC1`, the Potency result in assay [1], in assay [2], in assay [4], in assay [13], in [5] and in assay [6] was “inactive” throughout. The Potency result (in assay [7]; in assay [9]; in assay [12]; with Aromatase (Homo sapiens)) was “inactive” each time.

In the case of `c1ccc(N=NNc2ccccc2)cc1`, the Potency in assay [3] is 63.3 µM (active); in assay [8] it was 21.9 µM [inhibitor] (active); in assay [11], 14.2 µM (active) and 54.5 µM (active); in assay [17] it was 68.6 µM (active). Further, the Potency entry (in assay [4]; in assay [6]; in assay [7]; in assay [9]; in [10]; with Aromatase (Homo sapiens)) was “inactive” throughout.

Regarding `CC1CCCC1`, the Potency result in [1], in [2], in assay [4], in assay [13], in assay [5] and in [7] was “inactive” each time. Besides, the Potency entry (in assay [9]; in assay [12]; in the assay with Aromatase (Homo sapiens)) was “inactive” throughout.
